Over roughly 33,000 sequences, “E-score (-0.5 to 0.5)” has its median near -0.054; the highest 2% begin near 0.35. The entries come from a sample that favours the highest values as a whole.
The sequences below were run against T1, Stb5 (UniProt P38699) (assay: PBM E-score (8-mer binding enrichment) (E-score (-0.5 to 0.5)); higher = stronger / more preferred TF binding). Conditions: protein concentration: 200 nM; construct: GST-full length.
T1 sequence: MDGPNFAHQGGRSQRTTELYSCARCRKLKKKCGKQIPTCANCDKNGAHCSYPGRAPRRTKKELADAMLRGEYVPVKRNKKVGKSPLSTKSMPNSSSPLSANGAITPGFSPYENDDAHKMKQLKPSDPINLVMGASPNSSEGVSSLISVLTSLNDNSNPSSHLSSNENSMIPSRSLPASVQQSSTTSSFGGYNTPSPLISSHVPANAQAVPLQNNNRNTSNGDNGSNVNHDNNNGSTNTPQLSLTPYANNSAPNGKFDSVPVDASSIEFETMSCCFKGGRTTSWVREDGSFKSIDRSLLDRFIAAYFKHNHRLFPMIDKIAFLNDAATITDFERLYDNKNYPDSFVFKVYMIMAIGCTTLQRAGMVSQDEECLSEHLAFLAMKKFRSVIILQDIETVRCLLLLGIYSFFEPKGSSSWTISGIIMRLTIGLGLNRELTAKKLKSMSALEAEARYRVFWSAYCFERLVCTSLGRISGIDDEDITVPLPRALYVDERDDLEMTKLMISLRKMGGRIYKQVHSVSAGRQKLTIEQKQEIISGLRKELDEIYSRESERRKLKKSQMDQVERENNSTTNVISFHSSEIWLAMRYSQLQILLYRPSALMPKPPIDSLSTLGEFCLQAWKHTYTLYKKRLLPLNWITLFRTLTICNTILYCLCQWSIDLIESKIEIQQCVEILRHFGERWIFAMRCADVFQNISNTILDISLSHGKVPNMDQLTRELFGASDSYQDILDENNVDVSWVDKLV
How it was run: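 GST-tagged yeast TFs (full-length or DNA-binding domain) were made by PURExpress in vitro transcription/translation and applied at about 100-200 nM to universal all-10-mer Agilent arrays. The arrays were made double-stranded by primer extension, on fresh or once-stripped slides. Bound protein was detected with fluorescent anti-GST, and scans were normalised with masliner. Each ungapped eight-base word, pooled with its reverse complement, received an E-score (modified Wilcoxon-Mann-Whitney statistic) from the Universal PBM Analysis Suite.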

Sequence | PBM E-score
AAATGGAT | -0.168
CTCGGTGA | 0.244
CGACCTAA | 0.017
AACGTCCG | 0.375
CGCACTTC | 0.0228
CCAAGAGG | -0.138
GCCCGTTA | 0.228
CCAGGCCA | -0.312
GGCCGCCA | 0.141
GGGAATAC | 0.302
AGGCGGTA | 0.287
CAAAGTGG | -0.254
GAGATACC | 0.168
CGGCGGAG | 0.347
ATCCCGAG | 0.161
ACGCCGGG | 0.306
AACATCCG | 0.359
CGGCGATA | 0.463
AGGCATCC | -0.261
CAGGTGTA | -0.204
AGTCGAAT | -0.199
GCCCCGAA | 0.198

Sequence | PBM E-score
GGATAGGA | -0.00719
GCCGGTGA | 0.316
CTTCACAC | -0.0447
CGTTAACC | 0.0895
CGGAACTC | 0.0793
AGGTCCAA | -0.167
GACCGCCC | 0.322
ATAAGGCG | -0.00531
CATGTTCA | -0.334
AAGCCCGA | 0.43
AACGGACG | 0.224
GCCGCTAA | 0.296
CCCGACAA | 0.328
CTGCGTCA | -0.121
AACCGCAC | 0.00707
AGAGTCCG | 0.378
AGGTGTCC | -0.164
AGAGTCCC | 0.0723
CGTGTTAA | -0.191
AGGGCCGG | 0.271
CTCCCCGA | 0.225
CGTGTACA | -0.00441

Sequence | PBM E-score
AGGGAGTA | -0.109
CCGCGCGC | 0.281
CTACTACC | 0.216
ACGAGAAT | 0.00633
GAGTGGGC | 0.0251
CGAACCCG | 0.103
CGTGCAAA | -0.0367
AGAGTTTA | -0.0332
ATACCGAC | 0.398
CCCCGACA | 0.412
CGGCATCA | 0.387
AGCGCCGA | 0.342
ACCGCGAT | 0.346
AATGGATA | 0.135
GCAGAGTA | -0.202
AGTGCCGA | 0.387
CATCCCGC | 0.155
AGCGGGAT | 0.25
AAGATACG | -0.0742
GGGGAATA | 0.174
ACCGCTGA | 0.255
GGCACCGA | 0.351

Sequence | PBM E-score
CCAGTGAG | -0.17
ATAGAGTA | -0.0125
GGAACCCC | 0.19
ACTCCGAA | 0.328
ATCTCCCC | 0.0718
ATCCCGGG | 0.299
AGGCGGAT | 0.0922
TCGTTAGA | -0.147
CTCCGGAC | 0.381
CGGGAGGC | -0.136
GTTTTCGA | -0.115
GACTTCCA | -0.177
ACACCTCC | 0.0978
AGGTTCTA | 0.0114
CTAAGTCC | 0.245
AAGTGCGC | 0.243
ATGCCTTA | -0.338
CATCTAGC | -0.12
AACGGGTA | 0.102
AAGAACTA | -0.0107
CACCGTCG | 0.373
AGCATCGC | 0.0104

Sequence | PBM E-score
ACCCCGAC | 0.444
GGCGGTGA | 0.376
CTTACCCC | 0.222
CACCGCTC | 0.402
CGGAGTCA | 0.391
ACGGTGCT | 0.409
AAAAAGCT | -0.205
TAATAAGA | 0.0281
GGAGTTAC | 0.365
GACGGACA | 0.372
GGGCGGAC | 0.408
CGCCGCCG | 0.369
ACGGTGAG | 0.141
GGGCTTTA | 0.326
AATCCCCT | -0.165
AACCCCAA | -0.0237
AGCACCAG | -0.177
AATCCGAC | 0.257
AGGAGCTA | -0.0145
AATCGGGC | 0.209
ATCCCGAT | 0.238

Reference: the supplement of paper PMC3334620
